Unmarked numbers belong to inactive results. For some assays here: Entries with a potency or affinity are not part of this list. Active and inactive are the calls of the source. Unless noted, no rule for the calls is given here.
Experiments:
[1] = antimalarial activity against Dd2 strain (AID 2302;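 active = growth inhibition above 50% at the single 2 µM test dose, taken to imply half-maximal potency below 2 µM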;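 also: 0% = DMSO untreated growth and 100% = chloroquine plus artemisinin killed control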); conditions: P. falciparum Dd2 in RBCs, LDH growth readout, 72 h; at 2 µM; stronger effect = higher value
[2] = human hepatoma cell viability loss – ATP luminescence, cytotoxicity control for P. falciparum antimalarial project, primary screen (AID 2303;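 active = inhibition above 50%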;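 also: 0% = DMSO wells and 100% = digitonin-killed cells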); conditions: HepG2 viability, 24-48 h, at 10 µM, stronger effect = higher value
[3] = target: L-lactate dehydrogenase (Plasmodium falciparum (isolate CDC / Honduras)) (UniProt Q27743); test: PfLDH activity inhibition – cell lysate, 3D7 strain, counter-screen for P. falciparum growth inhibition project (AID 2304);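 also: 0% = vehicle and 100% = reference inhibitor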; conditions: P. falciparum 3D7 crude extract, LDH APAD/NBT absorbance; at 2 µM; stronger effect = higher value
L-lactate dehydrogenase (Plasmodium falciparum (isolate CDC / Honduras)), sequence (Q27743 whole entry, looked up): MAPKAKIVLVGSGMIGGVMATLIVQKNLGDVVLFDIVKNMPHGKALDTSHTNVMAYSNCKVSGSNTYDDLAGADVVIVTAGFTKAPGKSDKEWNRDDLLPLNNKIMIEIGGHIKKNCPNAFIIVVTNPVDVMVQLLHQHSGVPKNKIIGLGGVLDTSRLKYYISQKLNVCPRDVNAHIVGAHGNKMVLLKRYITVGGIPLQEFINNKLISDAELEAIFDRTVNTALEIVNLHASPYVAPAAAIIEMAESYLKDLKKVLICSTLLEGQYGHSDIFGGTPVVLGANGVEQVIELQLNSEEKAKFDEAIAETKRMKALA

[4] = inhibition of 3D7 malaria parasite growth – strain 3D7 (AID 2306);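 also: 0% = DMSO wells and 100% = chloroquine plus artemisinin control wells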; conditions: P. falciparum 3D7 erythrocytic growth, LDH absorbance, 72 h; at 2 µM; stronger effect = higher value
[5] = target: Calcium-dependent protein kinase 1 (Plasmodium falciparum (isolate 3D7)) (UniProt P62344); test: PfCDPK1 kinase inhibitors, biochemical, TCAMS library (AID 1159585; cut-off not given, nearly all actives have IC50 up to about 0.98 µM;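 also: inhibitors leave more ATP so luminescence rises with inhibition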); conditions: recombinant PfCDPK1, Kinase-Glo ATP depletion luminescence
Calcium-dependent protein kinase 1 (Plasmodium falciparum (isolate 3D7)), sequence (P62344 whole entry, looked up): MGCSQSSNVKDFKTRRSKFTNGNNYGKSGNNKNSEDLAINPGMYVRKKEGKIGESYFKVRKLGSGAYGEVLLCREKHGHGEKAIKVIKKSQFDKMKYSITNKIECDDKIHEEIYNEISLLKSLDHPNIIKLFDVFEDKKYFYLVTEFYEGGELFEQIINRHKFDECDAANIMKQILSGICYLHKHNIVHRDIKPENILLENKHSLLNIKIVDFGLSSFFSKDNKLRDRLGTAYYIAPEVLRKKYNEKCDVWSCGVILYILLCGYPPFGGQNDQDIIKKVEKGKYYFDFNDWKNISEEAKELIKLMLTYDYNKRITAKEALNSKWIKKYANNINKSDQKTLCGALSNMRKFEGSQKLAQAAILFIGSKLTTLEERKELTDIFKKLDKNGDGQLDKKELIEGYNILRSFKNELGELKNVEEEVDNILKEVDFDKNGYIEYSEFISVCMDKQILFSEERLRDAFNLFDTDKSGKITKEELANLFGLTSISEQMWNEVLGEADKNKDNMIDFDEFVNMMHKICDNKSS

[6] = target: Plasmodium falciparum protein kinase 6 (PK6, PF3D7_1337100) (UniProt Q8IDW1); test: PfPK6 kinase inhibitors, biochemical, TCAMS library (AID 1159586); conditions: recombinant PfPK6, Kinase-Glo ATP depletion luminescence
Plasmodium falciparum protein kinase 6 (PK6, PF3D7_1337100), sequence (Q8IDW1 1-305): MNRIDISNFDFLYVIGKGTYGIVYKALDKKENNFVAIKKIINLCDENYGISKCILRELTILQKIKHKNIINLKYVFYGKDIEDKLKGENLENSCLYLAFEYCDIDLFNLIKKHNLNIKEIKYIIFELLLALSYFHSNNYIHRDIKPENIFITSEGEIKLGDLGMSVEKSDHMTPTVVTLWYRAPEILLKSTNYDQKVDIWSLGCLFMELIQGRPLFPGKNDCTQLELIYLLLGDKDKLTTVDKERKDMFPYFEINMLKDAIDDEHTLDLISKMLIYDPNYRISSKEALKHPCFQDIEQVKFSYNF

[7] = target: Protein kinase 7 (PK7), Plasmodium falciparum 3D7 (PF3D7_0213400) (UniProt Q7YTF7); test: inhibition of Plasmodium PK7 catalytic activity – biochemical, TCAMS antimalarial set, Kinase-Glo luminescence (AID 1159587); conditions: recombinant PfPK7, Kinase-Glo ATP depletion luminescence
Protein kinase 7 (PK7), Plasmodium falciparum 3D7 (PF3D7_0213400), sequence (Q7YTF7 1-343): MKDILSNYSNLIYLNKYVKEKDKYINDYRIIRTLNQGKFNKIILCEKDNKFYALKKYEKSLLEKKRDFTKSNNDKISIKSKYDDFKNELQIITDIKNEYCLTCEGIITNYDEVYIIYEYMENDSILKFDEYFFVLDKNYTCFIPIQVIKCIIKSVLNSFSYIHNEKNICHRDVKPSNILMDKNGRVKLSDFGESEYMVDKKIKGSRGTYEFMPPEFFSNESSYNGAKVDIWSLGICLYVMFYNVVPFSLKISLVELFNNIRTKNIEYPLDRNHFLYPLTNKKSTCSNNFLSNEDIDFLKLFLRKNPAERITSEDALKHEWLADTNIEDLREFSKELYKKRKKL

[8] = target: Calcium-dependent protein kinase 4 (Plasmodium falciparum (isolate 3D7)) (UniProt Q8IBS5); test: PfCDPK4 kinase inhibitors, biochemical, TCAMS library (AID 1159588; cut-off not given, nearly all actives have IC50 up to about 0.91 µM); conditions: recombinant PfCDPK4, Kinase-Glo ATP depletion luminescence
Calcium-dependent protein kinase 4 (Plasmodium falciparum (isolate 3D7)), sequence (Q8IBS5 whole entry, looked up): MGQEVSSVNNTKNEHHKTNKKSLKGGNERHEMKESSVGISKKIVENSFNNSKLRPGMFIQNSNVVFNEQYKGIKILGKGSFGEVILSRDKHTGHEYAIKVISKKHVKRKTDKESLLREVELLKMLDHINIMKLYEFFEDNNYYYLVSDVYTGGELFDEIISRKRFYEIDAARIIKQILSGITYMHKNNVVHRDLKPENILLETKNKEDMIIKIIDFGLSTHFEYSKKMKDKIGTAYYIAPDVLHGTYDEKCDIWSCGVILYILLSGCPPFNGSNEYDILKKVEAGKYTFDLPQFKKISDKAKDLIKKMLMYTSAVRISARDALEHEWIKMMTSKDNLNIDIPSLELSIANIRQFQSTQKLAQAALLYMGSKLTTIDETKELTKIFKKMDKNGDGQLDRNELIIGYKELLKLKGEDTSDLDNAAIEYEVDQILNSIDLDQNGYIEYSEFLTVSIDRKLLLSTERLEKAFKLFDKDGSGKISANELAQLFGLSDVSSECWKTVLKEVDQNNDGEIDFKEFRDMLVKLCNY

| SMILES | growth inhibition [1] | inhibition [2] | inhibition [3] [%] | growth inhibition [4] | outcome [5] | outcome [6] | outcome [7] | outcome [8] |
| --- | --- | --- | --- | --- | --- | --- | --- | --- |
| c1ccc2sc(Sc3ncnc4sccc34)nc2c1 | 100% (active) | 7% | 2 | 100% (active) | inactive | inactive | inactive | inactive |
| CC(C)(C)c1nn(-c2ccccc2)c2[nH]c(=O)c(CNC3CCCCC3)cc12 | 76% (active) | 6% | 3 | 83% (active) | inactive | inactive | inactive | inactive |
| CC[C@H](C)CNC(=O)c1cncc(-c2ccc(CNC3Cc4ccccc4C3)cc2)c1 | 95% (active) | 14% | 3 | 101% (active) | inactive | inactive | inactive | inactive |
| Cc1cccc(C(=O)Nc2ccnc(N3CCC(N(C)Cc4cccc(O)c4)CC3)c2)c1 | 41% | 7% | -1 | 95% (active) | inactive | inactive | inactive | inactive |
| COc1cc(CNCCCNc2nc3ccsc3c(=O)[nH]2)c2[nH]cc(Cl)c2c1 | -2% | 29% | 2 | 96% (active) | inactive | inactive | inactive | inactive |
| CC1CCN(CC[C@H]2CCCN2S(=O)(=O)c2cccc(NC(=O)c3cc4ccccc4s3)c2)CC1 | 41% | 28% | 2 | 97% (active) | inactive | inactive | inactive | inactive |
| CN(C)CCCn1c(N)c(-c2nc3ccccc3[nH]2)c2nc(C#N)c(C#N)nc21 | 101% (active) | 100% (active) | -1 | 102% (active) | inactive | inactive | inactive | inactive |
| CN1CCC(NCc2ccc(-c3cccc(S(=O)(=O)NCC4CCCO4)c3)cc2)CC1 (stereo not given) | 0% | 8% | -1 | 90% (active) | inactive | inactive | inactive | inactive |
| CC(C)CNCc1ccc(-c2cccc(CN(CCCN3CCN(C)CC3)C(=O)/C=C/c3ccccc3)c2)cc1 | 93% (active) | 43% | 0 | 95% (active) | inactive | inactive | inactive | inactive |
| CCc1c(C(=O)NC2CCC(N3CCC(c4ccccc4OC)CC3)CC2)[nH]c2ccc(Br)cc12 (stereo not given) | 98% (active) | 85% (active) | -1 | 101% (active) | inactive | inactive | inactive | inactive |
| O=C(/C=C/c1ccc(F)cc1)NC1CCC(CCN2CCCN(c3ccc(C(F)(F)F)cn3)CC2)CC1 (stereo not given) | 13% | 29% | -1 | 97% (active) | inactive | inactive | inactive | inactive |
| CN1CCN(c2ccc(Nc3ncc([N+](=O)[O-])c(Nc4ccccc4O)n3)cc2)CC1 | 97% (active) | 98% (active) | -3 | 100% (active) | inactive | inactive | inactive | inactive |
| CCCC(CNCc1cccc(C)c1)CNc1cc(=O)c2ccccc2[nH]1 (stereo not given) | 89% (active) | -2% | -7 | 99% (active) | inactive | inactive | inactive | inactive |
| CCC(CC)(CCC#N)CN(C[C@@H](O)[C@H](Cc1ccccc1)NC(=O)OC(C)(C)C)S(=O)(=O)c1ccc(OC)cc1 | 66% (active) | -12% | 0 | 82% (active) | inactive | inactive | inactive | inactive |
| Nc1ncc(-c2ccccc2)cc1-c1nc2cc(Cl)c(F)cc2[nH]1 | 91% (active) | 37% | 1 | 101% (active) | inactive | inactive | inactive | inactive |
| Cn1ncc2ccc(Nc3nccc(-c4ccc5c(c4)c(N)nn5C)n3)cc21 | 96% (active) | 48% | -2 | 99% (active) | inactive | inactive | inactive | inactive |
| O=C(Nc1cccc(-c2nn3ccccc3c2-c2ccnc(Nc3cccc(F)c3)n2)c1)c1c(F)ccc(F)c1F | 73% (active) | 33% | -1 | 96% (active) | inactive | inactive | inactive | inactive |
| O=C(NCCCCCN1CCC(c2c[nH]c3ccccc23)CC1)c1ccc(Cl)c(Cl)c1 | 10% | 48% | -2 | 85% (active) | inactive | inactive | inactive | inactive |
| Cc1cccc2[nH]c(-c3cccc(-c4cccc(CN5CCCC5CN)c4)c3)nc12 (stereo not given) | 72% (active) | 15% | 6 | 101% (active) | inactive | inactive | inactive | inactive |
| O=C(/C=C/c1ccc(Cl)c(Cl)c1)NCCCCCCN1CCCN(C(=O)Nc2cc(F)cc(F)c2)CC1 | -1% | 25% | -6 | 99% (active) | inactive | inactive | inactive | inactive |

| SMILES | growth inhibition [1] | inhibition [2] | inhibition [3] [%] | growth inhibition [4] | outcome [5] | outcome [6] | outcome [7] | outcome [8] |
| --- | --- | --- | --- | --- | --- | --- | --- | --- |
| CCCN(C(=O)c1ccccc1C)c1nnc(-c2ccccc2C)s1 | 65% (active) | 16% | -7 | 90% (active) | inactive | inactive | inactive | inactive |
| O=C(NCCc1ccc(O)cc1)n1c2ccccc2c2ccccc21 | 76% (active) | 3% | -1 | 83% (active) | inactive | inactive | inactive | inactive |
| CC(=O)c1cccc2[nH]c(C(=O)NC3CCC(CCN4CCc5ccc(C#N)cc5C4)CC3)cc12 (stereo not given) | 0% | 12% | 1 | 96% (active) | inactive | inactive | inactive | inactive |
| COc1ccc(NC(=O)CCNc2cc(C)nc(NCc3cccc(C)c3)n2)cc1 | 25% | 14% | 1 | 100% (active) | inactive | inactive | inactive | inactive |
| CCCCCCN(C(=O)OCc1ccccc1)[C@@H]1CCN(C(=O)OC(C)(C)C)C[C@H]1C(=O)OCC | 96% (active) | 9% | -6 | 96% (active) | inactive | inactive | inactive | inactive |
| Cc1cc(N2CCCC2)nc(Nc2ccc(NC(=O)C(C)(C)C)cc2)n1 | 15% | 24% | 2 | 95% (active) | inactive | inactive | inactive | inactive |
| CCCc1ccccc1Nc1nc(C)cc(N(CC)CCCN2CCCCC2)n1 | 49% | 27% | -3 | 98% (active) | inactive | inactive | inactive | inactive |
| CN(C)Cc1ccc(-c2cc3ncnc(Nc4ccc(OCc5cccc(F)c5)c(Cl)c4)c3s2)[nH]1 | 87% (active) | 53% (active) | 6 | 99% (active) | inactive | inactive | inactive | inactive |
| C=C1N(C)c2cc([N+](=O)[O-])c(N)cc2C1(C)C | 83% (active) | 22% | -2 | 98% (active) | inactive | inactive | inactive | inactive |
| CC(C)COc1ccc(Cl)cc1Cc1ccc(-c2nc3ccc(C(F)(F)F)cc3[nH]2)o1 | 51% (active) | 14% | 5 | 97% (active) | inactive | inactive | inactive | inactive |
| COc1ccccc1CCNc1nccc(N[C@@H](Cc2ccccc2)C(=O)NCc2cccs2)n1 | 79% (active) | 34% | 3 | 90% (active) | inactive | inactive | inactive | inactive |
| COc1cc(C(=O)N2CCOC(CCN3CCc4c(c5ccccc5n4C)C3)(c3ccc(Cl)c(Cl)c3)C2)cc(OC)c1OC (stereo not given) | 68% (active) | 16% | -4 | 87% (active) | inactive | inactive | inactive | inactive |
| O=C(NCC1CCC(C(=O)NCc2cccc(C(F)(F)F)c2)CC1)c1ccc(O)c(-c2ccc(Cl)c(Cl)c2)c1 (stereo not given) | 41% | 5% | 0 | 98% (active) | inactive | inactive | inactive | inactive |
| CCN(CCCN1CCCCC1)c1cc(C)nc(Nc2ccc(Br)cc2F)n1 | 24% | 32% | -6 | 95% (active) | inactive | inactive | inactive | inactive |
| Cc1nnsc1C(=O)Nc1cccc(-c2ccc(-c3nc4ccc(F)cc4[nH]3)cc2)c1 | 89% (active) | 51% (active) | 4 | 100% (active) | inactive | inactive | inactive | inactive |
| COc1ccc(C(=O)COc2cccc(/C=C/C(=O)O)c2)cc1OC | 28% | 44% | 3 | 84% (active) | inactive | inactive | inactive | inactive |
| C=CCOC(=O)N1CCC(CNCc2cccc(-c3ccc(-c4nc5c(C)cccc5[nH]4)cc3)c2)C1 (stereo not given) | 82% (active) | 24% | 1 | 103% (active) | inactive | inactive | inactive | inactive |
| CC(=O)c1cccc(NC(=O)NC2CCN(c3ccnc(Nc4ccc(F)cc4)n3)C2)c1 (stereo not given) | 94% (active) | 10% | -2 | 99% (active) | inactive | inactive | inactive | inactive |
| O=C(Nc1cccc(F)c1)N(Cc1ccc(-c2cccc(CN3CCNCC3)c2)cc1)C1CCN(Cc2ccccc2)CC1 | 54% (active) | 13% | -1 | 97% (active) | inactive | inactive | inactive | inactive |
| COc1ccc2ncc(F)c(CCN3CCC[C@H](CNCc4ccc5c(n4)NC(=O)CS5)C3)c2n1 | 34% | 16% | 3 | 96% (active) | inactive | inactive | inactive | inactive |

— PubChem BioAssay
